# Assay results published in PubChem BioAssay AID463173 (ICCB-Longwood Screening Facility, Harvard Medical School, 2010).
# The whole screen tested about 52,000 compounds, of which about 1,700 (3.3%) were called active. Many of the other results were omitted from the sample, so actives are more common in it than they were. Unmarked numbers belong to inactive results. No stated cut-off is given here; in the data, active means survival mostly below about 52% (no sharp cut-off); inactive means mostly above about 56%.
# Test system: Wild type
# Assay: growth inhibition of S. aureus wild type versus tarO mutant, primary screen, teichoic acid synthesis inhibitors, RN4220, OD600 (AID 463173)
# Details: S. aureus RN4220 wild type/DeltatarO growth, OD600, 18 h, active compounds read low, screened at 18.75 µg/mL (by protocol)
row,Compound,survival
1,COc1ccc(C(=O)NC(c2ccc(Cl)cc2)c2cc(Cl)c3cccnc3c2O)cc1 (stereo unspecified),79%
2,CCn1cc(S(=O)(=O)c2cccc(Cl)c2)c(=O)c2cc(F)c(N3CCC(C)CC3)cc21,57%
3,Fc1ccc(-c2noc3ncnc(NCC4CCN(Cc5ccc(Cl)cc5)CC4)c23)cc1,81%
4,Cc1ccc(CSc2nc(-c3ccc(C(C)(C)C)cc3)nc3cc(=O)[nH]n23)cc1,113%
5,CC(C)(C)OC(=O)N1CCC(c2c(C(=O)NCc3ccccn3)cnn2-c2ccccc2Cl)CC1,-6% (active)
6,CCc1ccccc1N(C)C(=O)C1CCCN(c2ncnc3c2nc2n3CCCCC2)C1 (stereo unspecified),75%
7,COc1ccc(NC(=O)c2oc3ccccc3c2NC(=O)c2cc(C)cc(C)c2)c(OC)c1,79%
8,Cc1ccccc1CN1C(=O)c2ccccc2Sc2ccc(C(=O)NC(C)c3ccccc3)cc21 (stereo unspecified),81%
9,CCN(C(=O)CCc1nc(-c2ccc(C)cc2)no1)c1cc(C)ccc1C,0% (active)
10,COc1ccc(-c2noc(CN(C(C)C)S(=O)(=O)c3ccc(Br)cc3)n2)cc1,81%
11,CC(C)Oc1ccc(CNC(=O)c2ccccc2NC(=O)c2nsc3ccccc23)cc1,124%
12,Cc1ccccc1C(=O)Nc1sc2c(c1C(=O)NCc1ccco1)CCC(C(C)(C)C)C2 (stereo unspecified),88%
13,Fc1ccccc1Nc1ncnc2c1nc1n2CCCCC1,74%
14,CC(C)(C)C1CCc2c(sc(NC(=O)c3ccc(Cl)cc3)c2C(=O)NCc2ccco2)C1 (stereo unspecified),95%
15,Cc1ccc(-n2cnc3ccccc3c2=O)cc1C,89%
16,CCOCCc1nn2c(=O)cc(COC(=O)c3ccccc3OC)nc2s1,78%
17,COc1ccc(OC)c(CNS(=O)(=O)c2c(C(=O)N3CCCCCC3)c(C)n(C)c2C)c1,135%
18,CCc1ccc(N2CCn3c2nc2c3c(=O)n(CCCc3ccccc3)c(=O)n2C)cc1,88%
19,CCOC(=O)C(C)NC(=O)c1c(C)oc2ncn(CC(C)C)c(=O)c12 (stereo unspecified),72%
20,Cc1c(C(=O)NCc2ccc(N(C)C)cc2)oc2c1-c1nn(Cc3cccc(Cl)c3)cc1CC2,91%
21,COc1ccccc1C(=O)Nc1c(C(=O)Nc2ccccc2F)oc2ccccc12,2% (active)
22,Cc1ccccc1C(=O)N(Cc1nc(-c2ccc(Cl)cc2)no1)C(C)C,86%
23,COc1cc(NC(=O)CNC(=O)Cn2ccc3ccccc3c2=O)cc(OC)c1OC,130%
24,Cc1ccc(NC(=O)C(=O)NCC(c2ccc3c(c2)OCO3)N2CCOCC2)cc1C (stereo unspecified),45%

row,Compound,survival
1,Cc1ccccc1NC(=O)C(=O)NCC1(c2ccccc2)CCCC1,94%
2,Cc1ccc(Cl)cc1NC(=O)CSc1nc(C)c(C)c(C)c1C#N,86%
3,CCOCCCNC(=O)c1ccc2c(=O)n(CCc3ccccc3)c(=O)[nH]c2c1,79%
4,CC(C)c1ccc(-c2nc(C(N)=O)c3c(n2)n(-c2ccc4c(c2)OCO4)c(=O)n3C)cc1,60%
5,Cc1ccc(Cl)cc1NC(=O)c1ccc(-c2nc(CSc3ccccc3)c(C)o2)cc1,55%
6,CCN(c1cccc(C)c1)S(=O)(=O)c1cc(Br)cc2c1N(C(C)=O)C(C)C2 (stereo unspecified),75%
7,COc1ccccc1NC(=O)C1=C(C)Nc2ncnn2C1c1cccn1C (stereo unspecified),0% (active)
8,CSc1ccc(CCNC(=O)c2cnn(-c3ccccc3)c2-n2cccc2)cc1,9% (active)
9,O=C(Nc1cccc(Cl)c1)c1c(NC(=O)C(F)(F)F)sc2c1CCCC2,-2% (active)
10,CCC(C)NC(=O)c1cc2cc(S(=O)(=O)N3CCCCC3)ccc2n1C (stereo unspecified),14% (active)
11,COc1cccc(-c2cc(C(=O)Nc3cc(OC)c(OC)c(OC)c3)on2)c1,69%
12,COC(=O)c1c(NC(=O)CS(=O)(=O)c2ccc(C)cc2)sc2c1CCCCC2,67%
13,CN(c1ncnc2onc(-c3cccc(Cl)c3)c12)C1CCCCC1,-1% (active)
14,CCCCNC(=O)CN1CCN(c2ccc(NC(=O)c3ccc(OC)cc3)cc2C(=O)O)CC1,80%
15,Cc1nc2ccccn2c(=O)c1NC(=O)c1ccccc1Cl,129%
16,Cc1cn2c(=O)cc(COc3ccccc3NC(=O)c3ccc(Cl)cc3)nc2s1,85%
17,COc1cccc(CNc2ncnc3c2nnn3C)c1,79%
18,COc1ccc(NCc2nc3ccccc3n2CCOc2ccc(C)cc2)cc1,-18% (active)
19,COc1ccccc1OCCCn1c(C2CC(=O)N(c3ccccc3Cl)C2)nc2ccccc21 (stereo unspecified),93%
20,O=C(Nc1ccc(F)c(F)c1)c1cc(S(=O)(=O)NC2CCCCCC2)ccc1F,53%
21,Cc1ccc(NS(=O)(=O)c2ccc(-c3cc(C)no3)cc2)c(C)c1,101%
22,CCOC(=O)c1ccc(NC(=O)CCCn2c(=O)c3cccn3c3ccccc32)cc1,78%
23,Cc1oc2ncnc(N3CCCCC3)c2c1C(=O)NCC1CCN(Cc2ccc(F)cc2)CC1,90%
24,O=C(Nc1cccc(C(F)(F)F)c1)c1cc(-c2ccc(Cl)cc2)on1,83%

row,Compound,survival
1,COc1cc(NS(=O)(=O)c2c(C)nc3sc(C)c(C)n3c2=O)cc(OC)c1,90%
2,Cc1cccc(CNC(=O)C2CCC(CNS(=O)(=O)c3ccc4c(c3)CCCC(=O)N4)CC2)c1 (stereo unspecified),65%
3,CCCCOC(=O)CSc1ncnc2sc3c(c12)CCC(C)C3 (stereo unspecified),15% (active)
4,CCN(C(=O)c1cc2c(Cl)nc3ccccc3c2s1)c1cccc(Cl)c1,76%
5,Cc1ccccc1N1CC(c2nc3ccccc3n2CCC2CCCCC2)CC1=O (stereo unspecified),12% (active)
6,COc1cccc(-c2cc(C(F)(F)F)nc(NCCc3ccc(OC)c(OC)c3)n2)c1,25%
7,Cc1c(CC(=O)NCCc2ccccc2)c(=O)oc2c(C)c3occ(C(C)(C)C)c3cc12,84%
8,CCOc1ccc(NCc2n[nH]c(=S)n2-c2ccc(C)cc2)cc1,122%
9,Cc1ccc(CNc2ccc(-c3nc(-c4ccncc4)no3)cc2[N+](=O)[O-])cc1,87%
10,COc1ccccc1NC(=O)CCn1nc(-c2ccccc2)c2ccccc2c1=O,4% (active)
11,O=C(CCC(=O)N1CC2CCCN2c2ccccc21)NCc1cccc(Cl)c1 (stereo unspecified),10% (active)
12,Cc1cccc(N(C)S(=O)(=O)c2cc3c(cc2Cl)NC(=O)CO3)c1,75%
13,CCNc1c(NC(=O)c2ccccc2OCC)c(=O)oc2ccccc12,90%
14,Cc1ccc2oc(=O)n(CCNC(=O)Nc3ccccc3Cl)c2c1,90%
15,CCOC(=O)c1cc(-c2ccccc2)n(CCCC(=O)Nc2ccc(C)cc2Cl)c1C,91%
16,CCOC(=O)c1c(S(=O)(=O)N2CCC(C(=O)Nc3ccc(OCC)cc3)CC2)c(C)n(C)c1C,125%
17,O=C(/C=C/c1ccc(Cl)cc1)Nc1nc(-c2cccs2)ns1,75%
18,Cc1cc(C(F)(F)F)nn1-c1nc(-c2ccccc2)cc(C(F)(F)F)n1,13% (active)
19,CCc1ccccc1N1CC(c2nc3ccccc3n2CCC2CCCCC2)CC1=O (stereo unspecified),25% (active)
20,COc1ccc(-c2nc(SCC(=O)Nc3ccc4c(c3)OCO4)c(-c3ccc(F)cc3)[nH]2)cc1OC,65%
21,Cc1ccc(NC(=O)CN2CCSc3ccc(S(=O)(=O)N4CCCC4)cc32)cc1,98%
22,CC1=C(C(=O)Nc2ccc(C)cc2C)C(c2cccs2)n2nc(SCc3ccccc3Cl)nc2N1 (stereo unspecified),76%
23,COc1ccc(CCNc2nc(-c3ccc(C)cc3)cc(C(F)F)n2)cc1OC,100%
24,Cc1cccc(C)c1-n1ncc(C(=O)NCCN2CCOCC2)c1C1CCN(C(=O)OC(C)(C)C)CC1,75%

row,Compound,survival
1,CCOc1ccc(Cn2c(=O)oc3ccccc32)cc1,114%
2,CCOC(=O)C1CCN(c2nc(-c3ccc(Br)cc3)nc3ccccc23)CC1,75%
3,CC(=O)c1ccc(NC(=O)Cn2cc3c(n2)CCCC3)cc1,82%
4,COC(=O)c1ccccc1NC(=O)Cn1c(=O)n(-c2cccc(OC)c2)c(=O)c2c(C)c(C(=O)N(C)C)sc21,121%
5,Cc1cc(C)n2nc(CNS(=O)(=O)c3ccc(F)cc3)nc2n1,88%
6,COc1ccc(-c2nnc3n2N(C(C)=O)C(c2ccc(Cl)c(Cl)c2)=C(C(C)=O)S3)cc1,-3% (active)
7,COc1cc(CNCCSc2nnnn2C)ccc1OCc1ccccc1C,68%
8,Cc1nc2c(C(=O)NCCc3ccccc3)cnn2c(C)c1Cc1c(F)cccc1Cl,71%
9,CCc1ccc(NC(=O)CC2C(=O)N(c3ccccc3)C(=O)N2C(C)C)cc1 (stereo unspecified),-6% (active)
10,O=c1c(-c2cc(-c3ccccc3)nc3c2COc2ccc(Cl)cc2-3)coc2ccccc12,75%
11,Cc1cc(C)n(-c2nc3ccccc3nc2Nc2ccc(C(C)C)cc2)n1,5% (active)
12,C=CCc1ccccc1OCCSc1nc(-c2ccc(C(C)(C)C)cc2)nc2cc(=O)[nH]n12,0% (active)
13,CCOC(=O)C1CCCN(C(=O)c2cc3c(Cl)nc4ccccc4c3s2)C1 (stereo unspecified),41%
14,CCOC(=O)c1nnn(-c2nn3nnnc3c3ccccc23)c1C,101%
15,COc1ccc(C2C(=O)N(C3CCCCCC3)CC(=O)N2Cc2ccc(C)cc2)cc1 (stereo unspecified),75%
16,CCOc1ccccc1NC(=O)c1cc2ccc3cccnc3c2[nH]1,10% (active)
17,Fc1ccccc1Nc1c2c(nc3ccccc13)CCC2,102%
18,COC(=O)c1ccccc1NC(=O)Cn1nc(C(F)(F)F)c2c1CCCC2,-5% (active)
19,Cc1cc(C)n(C(=O)CNc2ccccc2Cl)n1,103%
20,CCc1ccc(CNC(=O)CCCn2ccc3cc(S(=O)(=O)N4CCCC4)ccc32)cc1,63%
21,CCCCn1c(C2CC(=O)N(c3ccc(OCC)cc3)C2)nc2ccccc21 (stereo unspecified),84%
22,CCCn1c(=O)c2sccc2n2c(CCCC(=O)N3CCN(c4ccc(OC)cc4)CC3)nnc12,99%
23,CC1=C(C(=O)OCC2CCCCC2)C(c2cccc(Cl)c2Cl)CC(=O)N1 (stereo unspecified),76%
24,N#Cc1ccccc1CSc1nnc(-c2ccc(Br)cc2)o1,73%
